Compounds with a hit are over-represented: about 6% of the library has one in this group of screens.
D1 antag – blocks dopamine activation of the human D1 receptor; P21728; HEK293 TREx D1 cells, calcium flux, dopamine EC80; stronger effect = lower value; hit rate 3.2% among 360,000; activity change, negative = inhibition, % at 10 µM; in the data active means activity change below about -30%; further: on the % scale 0 is the no-effect control and ±100 the full control effect
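HEK293 T-REx cells expressing inducible, force-coupled D1 receptor; no-wash Ca dye, 30–90 min RT. Cmpd → 180 s read at 1 Hz → EC80 DA → 180 s read.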
D1 potentiator – potentiators of human D1 dopamine receptor | P21728 | HEK293 TREx D1 cells, calcium flux, dopamine EC20 potentiation | potentiation, % at 10 µM | hit rate 0.036% among 360,000 | AID 504651; in the data active means potentiation above about 30%; further: 0% is about no effect
D1 ag – activates the human D1 dopamine receptor. P21728. activation, % at 2 µM. HEK293 T-REx D1 cells, calcium flux, agonist mode. AID 504660. hit rate 1% among 360,000; in the data active means activation above about 30%; further: 0% is about no effect
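Agonism was scored from calcium flux recorded over 180 s (1 read/s) after pintool compound addition, following a 10-cycle baseline. Cells were inducible force-coupled HEK293 TREx D1, plated overnight at 30 C and loaded with no-wash calcium dye.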
D3 antag – antagonists of human D3 dopamine receptor; hit rate 2.5% among 360,000; P35462; max response, negative = inhibition, %; D3R cells, DiscoveRx beta-arrestin luminescence, antagonist mode; stronger effect = lower value; in the data active means max response below about -50%; inconclusive means no clear call, values can overlap the other calls; further: on the % scale 0 is the no-effect control and ±100 the full control effect
Target sequence (P35462 whole entry, looked up): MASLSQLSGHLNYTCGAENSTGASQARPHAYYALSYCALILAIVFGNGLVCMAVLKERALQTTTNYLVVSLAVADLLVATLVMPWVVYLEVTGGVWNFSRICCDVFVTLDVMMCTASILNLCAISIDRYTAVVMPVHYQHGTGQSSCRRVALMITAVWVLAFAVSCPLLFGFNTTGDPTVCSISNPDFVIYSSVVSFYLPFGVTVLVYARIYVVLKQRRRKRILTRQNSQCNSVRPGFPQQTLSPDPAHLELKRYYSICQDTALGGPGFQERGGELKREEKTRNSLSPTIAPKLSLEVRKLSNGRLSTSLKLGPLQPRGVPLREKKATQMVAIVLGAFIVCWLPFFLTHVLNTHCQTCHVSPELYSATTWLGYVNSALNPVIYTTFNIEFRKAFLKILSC
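Cells plated overnight at 1500 cells/well, then exposed to library compounds with dopamine controls for 90 minutes at 37 degrees C. DiscoveRx reagent added for 30–60 minutes at room temperature; luminescence read, quantitative HTS format.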
D3 ag – D3 dopamine receptor (human) agonism | AID 652048 | D3R DiscoveRx beta-arrestin cells, luminescence, 90 min | P35462 | hit rate 0.58% among 410,000 | max activation, %; in the data active means max activation above about 30%; further: 0% is about no effect
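Agonist mode: compounds and dopamine controls were applied to plated cells for 90 min at 37 degrees C after an overnight attachment at 1500 cells/well. Luminescent read-out followed 30 - 60 minutes at room temperature with DiscoveRx detection reagent.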
BCR signal inh – chronic active BCR signaling inhibition; ABC-DLBCL IkBa-CBG/CBR reporter, luminescence ratio, 4 h; Potency, µM (highest dose often 46.1 µM), for inactives: top-dose activity change, negative = inhibition, hits mostly inhibitors; hit rate 0.05% among 340,000; AID 493014; active means well fitted inhibition curve with a large enough effect in the signal ratio, with a control signal flat, not every such curve was filed as active; inconclusive means small, poorly fitted or top-dose-only effect, or effect the other way, or a change in a side signal; the % refers to the signal ratio;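 further: potency means the concentration at half of the fitted maximal effect; plate controls were basal doxycycline-induced cells for no effect and cells given 10 µM MG132 for full effect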
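TMD8 ABC-DLBCL cells carrying doxycycline-inducible green luciferase fused to IkappaBalpha plus unfused red luciferase were exposed to compounds (up to 46 uM) for 4 hrs at 37C. Activity came from the overlap-corrected green/red luminescence ratio.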
* marks the source's active call; other numbers are inactive results.

`CCOC(=O)C1(CCc2ccccc2)CCN(Cc2ccc3c(c2)OCCO3)CC1` gave D1 antag -20.3, D1 potentiator -2.9, D1 ag 1.6, D3 antag inconclusive, D3 ag -10.9 and BCR signal inh 1.1%.
`C[C@H](O)[C@H]1CC[C@H]2[C@@H]3CCC4=CC(=O)CC[C@]4(C)[C@H]3CC[C@]12C` gave D1 antag -33.2*, D1 potentiator -3.7, D1 ag 23.8, D3 antag 0.0, D3 ag -13.5 and BCR signal inh inconclusive.
`CN1CCN(C(=O)COc2ccc3ccccc3c2)CC1` gave D1 antag 0.1, D1 potentiator -3.1, D1 ag 2.2, D3 antag -17.7, D3 ag -11.2 and BCR signal inh inconclusive.
Screening COc1ccc2[nH]c(C)c(CCNCc3cc(OC)c(OC)c(OC)c3)c2c1 returned D1 antag -6.7, D1 potentiator -1.9, D1 ag 9.2, D3 antag 2.6, D3 ag 3.3 and BCR signal inh -0.3%.
Screening COc1cccc(C(c2nnnn2-c2ccc3c(c2)OCCO3)N2CCC(n3c(=O)[nH]c4ccccc43)CC2)c1OC (stereo not given) returned D3 antag 22.9 and D3 ag 2.7.
`COC(=O)c1ccc(CN2CCN(Cc3ccccc3)CC2)cc1` gave D1 antag -8.5, D1 potentiator -6.4, D1 ag -0.2, D3 antag -81.5*, D3 ag -73.8 and BCR signal inh 0.6%.
`O=c1[nH]c(CN2CC=C(c3ccccc3)CC2)nc2scc(-c3ccccc3)c12` gave D1 antag 4.7, D1 potentiator 2.4, D1 ag 2.0, D3 antag -7.1, D3 ag 67.5* and BCR signal inh -1.1%.
For C=C(C)[C@@]12OC3(c4ccccc4)O[C@@H]1C1[C@@H]4O[C@]4(CO)[C@@H](O)[C@]4(O)C(=O)C(C)=C[C@H]4[C@@]1(O3)[C@H](C)[C@H]2OC(=O)/C=C/C=C/c1ccccc1 (stereo not given in full) the results were D3 antag -61.3* and D3 ag -6.3.
CC1=CC(=O)OC2CC3OC4C[C@@H](C)C5OC6CC7O[C@]8(C)C/C=C\C9OC%10CC%11OC(CC(C)CO)CC(O)[C@]%11(C)OC%10CC9OC8C[C@]7(C)O[C@]6(C)CCC5OC4C[C@]3(C)OC12 (stereo not given in full) was read as D1 antag -4.2, D1 potentiator -2.1, D1 ag -3.3, D3 antag 60.4, D3 ag 45.5* and BCR signal inh -3.5%.
Screening C#C[C@]1(O)C=C[C@H]2[C@@H]3CCC4=CC(=O)CC[C@@H]4[C@H]3CC[C@@]21CC returned D3 ag 0.0.
Screening C[C@]12CC[C@@H]3c4ccc(OC(=O)N(CCCl)CCCl)cc4CC[C@H]3[C@@H]1CC[C@@H]2OP(=O)(O)O returned D3 ag -7.9.
Screening CN(C)C(=S)SSC(=S)N(C)C returned D1 antag 19.2, D1 potentiator -2.6, D1 ag 4.3, D3 antag -74.5*, D3 ag 6.5 and BCR signal inh inconclusive.
Screening C[C@H]1[C@@H]2Cc3ccc(O)cc3[C@@]1(C)CCN2C returned D3 ag 0.0.
`COc1ccc(CNCCc2c(C)[nH]c3ccc(OC(F)(F)F)cc23)c(OC)c1` gave D1 antag -55.3*, D1 potentiator -2.0, D1 ag 99.2*, D3 antag -11.3, D3 ag -11.4 and BCR signal inh inconclusive.
Screening O=C(Nc1ccc(Br)cc1)c1cc(Br)cc(Br)c1O returned D3 ag 6.3.
For Cc1cccnc1NC(=O)C1CCCN(S(=O)(=O)c2ccc3c(c2)oc(=O)n3C)C1 (stereo not given) the results were D1 antag -5.8, D1 potentiator -7.7, D1 ag 2.0, D3 antag -21.5, D3 ag 1.8 and BCR signal inh inconclusive.
Nc1c(C(=O)Nc2ccc(Br)cc2F)sc2nc3c(cc12)N1CCC3CC1 was read as D1 antag -31.7*, D1 potentiator -5.3, D1 ag 1.0 and D3 ag 5.2.
For OC(c1cc(-c2ccc(C(F)(F)F)cc2)nc(C(F)(F)F)c1)C1CCCCN1 (stereo not given) the results were D1 antag -11.0, D1 potentiator 13.2, D1 ag 157.7*, D3 antag 21.4, D3 ag 0.0 and BCR signal inh inconclusive.
N#CC1=C(SCC(=O)c2ccc(Cl)cc2)NC2=C(C(=O)CCC2)C1c1ccco1 (stereo not given) was read as D1 antag -10.2, D1 potentiator -7.9, D1 ag 4.5, D3 antag inconclusive, D3 ag 0.5 and BCR signal inh inconclusive.
CN1CCC(c2c[nH]c3ccccc23)C1 (stereo not given) was read as D1 antag -31.9*, D1 potentiator -5.2, D1 ag 5.6, D3 antag -100.0*, D3 ag -2.5 and BCR signal inh 0.0%.
Screening Fc1ccccc1CNC1CN2CCC1CC2 (stereo not given) returned D1 antag 2.5, D1 potentiator -0.2, D1 ag 2.6, D3 antag -5.2, D3 ag -3.0 and BCR signal inh 5.1%.
For Cc1cccc(OCC(=O)N2CCN(Cc3ccncc3)CC2)c1 the results were D1 antag -0.4, D1 potentiator -2.7, D1 ag 1.1, D3 antag -77.0*, D3 ag -6.1 and BCR signal inh -0.1%.
O=C(Cc1ccccc1)N1CCN(C2CCCC2)CC1 was read as D1 antag -1.7, D1 potentiator 2.9, D1 ag 4.1, D3 antag -71.8*, D3 ag -3.8 and BCR signal inh 0.0%.
`Cc1ccc(CN2C(=O)NC(=O)C3(Cc4c(nc5ccccn5c4=O)N4CCCCCC43)C2=O)cc1` (stereo not given) gave D1 antag 27.3, D1 potentiator 11.2, D1 ag 2.8, D3 antag 13.2, D3 ag 54.0* and BCR signal inh -0.4%.
For O=c1[nH]c(CN2CC=C(c3ccccc3)CC2)nc2cc(C(F)(F)F)ccc12 the results were D1 antag -11.1, D1 potentiator -6.2, D1 ag 1.2, D3 antag -27.2, D3 ag -0.9 and BCR signal inh -8.7%.
`COC(=O)C1=C(c2ccccc2OCc2ccccc2)C[C@@H]2CC[C@H]1N2C(=O)NCCc1ccc(F)cc1` gave D1 antag -38.9*, D1 potentiator -5.6, D1 ag 2.5, D3 antag -28.9, D3 ag -19.9 and BCR signal inh inconclusive.
`C[C@]12C=CC(=O)C=C1CC[C@@H]1[C@@H]2CC[C@@]2(C)[C@H]1CC[C@]2(C)O` gave D3 ag -9.0.
Screening O=C(COc1ccc2ccccc2c1)N1CCN(C2CCN(Cc3ccccc3)CC2)CC1 returned D1 antag -46.2*, D1 potentiator -11.6, D1 ag 26.2, D3 antag -23.1, D3 ag -8.8 and BCR signal inh 8.5%.
`[O]=[Cd]` gave D3 ag -8.3.

Screens deposited in PubChem BioAssay by National Center for Advancing Translational Sciences (NCATS).
